TDP1 cell CPT: growth inhibition of DT40 Tdp1-/-;hTDP1 cells with camptothecin (screen for TDP1 inhibitors) | chicken DT40 Tdp1-/-;hTDP1 cells + 20 nM CPT, ATP luminescence, 48 h | Potency, µM (doses to about 46.2 µM), hits mostly inhibitors | 420,000 compounds, 12% hits; note: nearly all actives have a fitted effect of over 55% in size
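Cell growth measured by CellTiter-Glo luminescence after a minimum 48 h, 37 C compound exposure with 20 nM CPT in Tdp1-knockout DT40 cells stably expressing hTDP1, seeded 400/well; qHTS titration format.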
HT1080-NT tox: kills 2HG-producing HT-1080-NT fibrosarcoma cells | HT-1080-NT fibrosarcoma viability, CellTiter-Glo ATP luminescence, 48 h | Potency, µM (highest dose often 46.1 µM), actives largely listed as cytotoxic | 360,000 compounds, 1.6% hits;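 note: NT is the 2HG producing partner of a matched IDH1 knockdown line; nearly all actives have a fitted effect of over 55% in size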
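Compounds were tested in concentration-response format on HT-1080-NT cells for 48 hours at 37 degrees C. Cell viability came from CellTiter-Glo luminescence; curves were classified by r2, response magnitude and activity.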
HT1080 IDH1KD tx: kills HT-1080 cells with IDH1 knockdown; HT-1080 IDH1 knockdown viability, ATP luminescence, 48 h; Potency, µM (top dose mostly 46.1 µM), actives largely listed as cytotoxic; 360,000 compounds, 2% hits
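% activity derives from luminescence (CellTiter-Glo), normalised to DMSO and no-cell wells. HT-1080-IDH1KD cells, 750/well, had 48 h compound exposure at 37 °C.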
DT40 TDP1 no CPT: qHTS for Inhibitors of human tyrosyl-DNA phosphodiesterase 1 (TDP1): qHTS in cells in absence of CPT; 420,000 compounds, 15% hits; Potency, µM (doses to about 46.2 µM), usual class: inhibitors; AID 686978, 2013; DT40 Tdp1-/- hTDP1 cells, no CPT, ATP luminescence, 48 h; note: nearly all actives have a fitted effect of over 55% in size
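Chicken DT40 Tdp1-/- cells stably complemented with human TDP1 were seeded at 400 cells/well with DMSO in place of 20 nM camptothecin. After compound pinning, cells grew at least 48 hr at 37 °C; viability read by CellTiter-Glo luminescence.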
IL-1B inflam inh: inhibitors of inflammasome signaling (IL-1 beta secretion). activity change, % at 57.5 µM. 360,000 compounds, 4.7% hits. THP-1 LPS/ATP IL-1B secretion, AlphaLISA, 16 h; hits give low values; in the data active = activity change below about -50%; inconclusive = mostly about -30% to -49%
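Secreted IL-1B measured by AlphaLISA bead assay after 16 h compound exposure of THP-1 cells; compounds (final up to 57.5 uM) added 1 h before LPS (250 ng/mL) and ATP (1.25 mM) stimulation; lower signal means less secretion.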
ALOX12 inh: inhibitors of human 12S-lipoxygenase ALOX12; P18054; purified 12hLO, xylenol orange hydroperoxide absorbance; Potency, µM (doses to about 108 µM), actives largely listed as inhibitors; 580,000 compounds, 1.1% hits; AID 1671190
Target sequence (P18054 whole entry, looked up): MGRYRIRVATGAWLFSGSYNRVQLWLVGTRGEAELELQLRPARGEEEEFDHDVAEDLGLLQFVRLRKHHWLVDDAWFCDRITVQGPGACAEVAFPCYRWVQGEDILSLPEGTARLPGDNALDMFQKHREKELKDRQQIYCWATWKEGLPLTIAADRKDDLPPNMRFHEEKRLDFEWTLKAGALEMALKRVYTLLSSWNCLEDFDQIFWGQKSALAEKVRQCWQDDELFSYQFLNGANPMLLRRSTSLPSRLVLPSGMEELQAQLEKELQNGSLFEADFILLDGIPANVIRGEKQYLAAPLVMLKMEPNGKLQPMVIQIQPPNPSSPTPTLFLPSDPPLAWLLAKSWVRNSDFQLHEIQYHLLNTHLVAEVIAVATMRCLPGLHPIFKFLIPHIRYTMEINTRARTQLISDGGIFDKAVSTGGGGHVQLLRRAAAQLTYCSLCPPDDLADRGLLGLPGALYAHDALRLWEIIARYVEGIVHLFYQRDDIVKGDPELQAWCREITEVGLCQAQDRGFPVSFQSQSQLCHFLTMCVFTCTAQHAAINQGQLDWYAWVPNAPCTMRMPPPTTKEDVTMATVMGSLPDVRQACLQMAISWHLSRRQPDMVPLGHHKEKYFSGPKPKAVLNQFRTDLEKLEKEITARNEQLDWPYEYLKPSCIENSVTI
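Purified human 12hLO at 150 nM in 25 mM Hepes, 0.01% Triton X-100, pH 7.0, preincubated 15 min at room temperature with compound. Reaction started with 40 uM arachidonic acid, 30 min at room temperature. Hydroperoxide measured by Fe-xylenol orange, 573/405 nm absorbance ratio.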
Each line names hits and unclear results; the compound was inactive in the other large screens. Many of the other results were omitted from the sample, so hits are more common in it than they were. Unless noted, calls come from the whole dose curve; as a rule, active = well fitted curve in the direction sought with a large enough effect; inconclusive = small, poorly fitted or top-dose-only effect, or another doubt; inactive = no such curve, though single readings can be large; an effect the other way counts as inactive or inconclusive.

CC(C)(C)c1ccc(OCCC(=O)Nc2cccc(S(=O)(=O)N3CCCC3)c2)cc1	TDP1 cell CPT inconclusive, DT40 TDP1 no CPT inconclusive
Cc1ccc(-c2cc(NC(=O)c3ccccc3[N+](=O)[O-])n[nH]2)cc1	TDP1 cell CPT inconclusive, DT40 TDP1 no CPT 21µM
O=C(Cc1ccc(Cl)cc1)Nc1cccc(S(=O)(=O)N2CCCCC2)c1	TDP1 cell CPT inconclusive, DT40 TDP1 no CPT 21µM
Cc1ccc(CCNC(=O)C2CCCN(c3nnc(C)c4c(C)n(-c5ccccc5)nc34)C2)cc1 (stereo not given)	TDP1 cell CPT 23µM, DT40 TDP1 no CPT inconclusive (no result: HT1080-NT tox, HT1080 IDH1KD tx, IL-1B inflam inh)
CCOc1ccc(NS(=O)(=O)c2ccc(-c3cc(C)no3)s2)cc1	TDP1 cell CPT inconclusive, DT40 TDP1 no CPT 18.4µM, ALOX12 inh inconclusive (no result: HT1080-NT tox, HT1080 IDH1KD tx, IL-1B inflam inh)
CC(=O)c1ccc(N2CCN(C(=O)c3cc4ccc5cccnc5c4[nH]3)CC2)cc1	TDP1 cell CPT 15µM, DT40 TDP1 no CPT 18µM (no result: HT1080-NT tox, HT1080 IDH1KD tx, IL-1B inflam inh)
CCOc1ccc(NC(=O)c2ccc3c(=O)n4c(nc3c2)CCCCC4)cc1	TDP1 cell CPT inconclusive, DT40 TDP1 no CPT inconclusive
Cc1cccc(NC(=O)CN2CCN(C(=O)C(C)Oc3ccc(C#N)cc3)CC2)c1C (stereo not given)	none
CCn1cc(CN2CCC(C(=O)Nc3ccc(Oc4ccccc4F)cc3)CC2)cn1	TDP1 cell CPT inconclusive, DT40 TDP1 no CPT 21µM, ALOX12 inh inconclusive
Cn1cccc1C(=O)c1ccc(Cl)cc1Cl	ALOX12 inh inconclusive
N#Cc1ccccc1NC(=O)COC(=O)/C=C/c1cn(-c2ccccc2)nc1-c1ccc(Cl)cc1	TDP1 cell CPT inconclusive, DT40 TDP1 no CPT inconclusive
COc1ccc(C2(C)NC(=O)N(CC(=O)Nc3ccc4ccccc4c3)C2=O)cc1OC (stereo not given)	HT1080-NT tox inconclusive, DT40 TDP1 no CPT inconclusive, IL-1B inflam inh -55.3, ALOX12 inh inconclusive
CS(=O)(=O)N(Cc1csc(-c2cccs2)n1)C1CCN(C(=O)c2ccccc2)CC1	none (no result: TDP1 cell CPT, HT1080-NT tox, HT1080 IDH1KD tx, DT40 TDP1 no CPT, IL-1B inflam inh)
C/C(CC(=O)Nc1ccc(N(C)C)cc1)=N\NC(=O)c1ccccc1O	HT1080-NT tox 21µM, HT1080 IDH1KD tx inconclusive
O=C(O)/C=C/C(=O)NCCc1ccccc1	none
CCOC(=O)N1CCC2(CC1)C(C#N)=C(N)Oc1c2c(C)nn1-c1cccc(Cl)c1	TDP1 cell CPT 16µM, HT1080 IDH1KD tx inconclusive, DT40 TDP1 no CPT 18µM, ALOX12 inh inconclusive
CN(C)S(=O)(=O)c1cccc(NC(=O)c2cccc(N3C(=O)CCC3=O)c2)c1	none
Nc1cccc2nc3ccccc3cc12	TDP1 cell CPT 6.5µM, HT1080-NT tox 18µM, HT1080 IDH1KD tx 13µM, DT40 TDP1 no CPT inconclusive (no result: ALOX12 inh)
Cn1nc(C(=O)Nc2ncc(Cc3ccc(Cl)cc3)s2)c2ccccc2c1=O	none (no result: TDP1 cell CPT, HT1080-NT tox, HT1080 IDH1KD tx, DT40 TDP1 no CPT, IL-1B inflam inh)
CCc1nc2c(OCCC3CCCCC3)cccn2c1N(C)C(=O)C(C)C	TDP1 cell CPT 13µM, HT1080-NT tox inconclusive, HT1080 IDH1KD tx inconclusive, DT40 TDP1 no CPT inconclusive, IL-1B inflam inh inconclusive (no result: ALOX12 inh)
CC(C)C1=NN(C(=O)c2cccnc2)C(O)(C(F)(F)F)C1 (stereo not given)	TDP1 cell CPT inconclusive, DT40 TDP1 no CPT inconclusive
Cc1nnc(SC(C)C(=O)Nc2ccc(Cl)cn2)n1Cc1ccccc1 (stereo not given)	HT1080-NT tox inconclusive, DT40 TDP1 no CPT inconclusive, IL-1B inflam inh -60
CCc1ccc(NC(=O)N2CC=C(c3c[nH]c4ccccc34)CC2)cc1	TDP1 cell CPT 5.8µM, DT40 TDP1 no CPT 5.2µM (no result: HT1080-NT tox, HT1080 IDH1KD tx, IL-1B inflam inh)
CCOC(=O)c1sc(NC(=O)C(C)Sc2nc(-c3ccccc3)cc(C(F)(F)F)n2)c(C(=O)OC)c1C (stereo not given)	none (no result: HT1080-NT tox, HT1080 IDH1KD tx, IL-1B inflam inh)
COc1ccc(Br)cc1CN(C)CC(=O)Nc1c(Cl)cccc1Cl	TDP1 cell CPT inconclusive, DT40 TDP1 no CPT 23µM, IL-1B inflam inh inconclusive
Cc1ccc(C)c(CNC(=O)c2ccc3c(c2)nc2n3CCCCC2)c1	TDP1 cell CPT inconclusive, DT40 TDP1 no CPT 18µM (no result: HT1080-NT tox, HT1080 IDH1KD tx, IL-1B inflam inh)
COc1cccc(OCC(=O)N2CCC3(CC2)CC(=O)c2ccccc2O3)c1	TDP1 cell CPT inconclusive, DT40 TDP1 no CPT inconclusive
COc1cccc(-c2nc(NCc3ccccc3)c3ccccc3n2)c1	TDP1 cell CPT inconclusive, DT40 TDP1 no CPT 16µM, ALOX12 inh inconclusive (no result: HT1080-NT tox, HT1080 IDH1KD tx, IL-1B inflam inh)

Screens: PubChem, National Center for Advancing Translational Sciences (NCATS)
